Assay outcomes: PubChem BioAssay, National Center for Advancing Translational Sciences (NCATS)
Rows were chosen to be rich in hits. Some 8% of all compounds tested hit in one or more screens of this group.
MCF10A rereplic – induces DNA re-replication in MCF 10a normal breast cells | AID 624296 | Potency, µM (highest dose often 46.1 µM), for inactives: at the highest dose activity, positive = re-replication, most hits filed as activators | 2.9% of 350,000 active | MCF 10A DNA re-replication, Hoechst nuclear intensity, 48 h; also: % of control where 0% means no effect; nearly all actives have a fitted effect of over 50% in size
HT1080 IDH1KD tx – HT-1080 IDH1 knockdown cell toxicity (counter line) | HT-1080 IDH1 knockdown viability, ATP luminescence, 48 h | Potency, µM (titrated, usually from 46.1 µM), without a hit: top-dose activity, negative = toxicity, actives largely listed as cytotoxic | 2% of 360,000 active;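 also: 0% = DMSO wells and -100% = cell-free medium wells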
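Knockdown cells (IDH1KD HT-1080) received compounds 2 h after plating at 750 cells/well and were kept 48 h at 37 °C in 5% FBS RPMI. A CellTiter-Glo luminescence read gave % activity for curve fitting.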
KB-V1 MDR tox – KB-V1 MDR subline cytotoxicity. KB-V1 MDR cells viability, CellTiter-Glo, 72 h. Potency, µM (top dose mostly 46.1 µM), hits mostly cytotoxic. 3.4% of 400,000 active. AID 1347076; also: % is scaled to controls: 0 for no effect and ±100 for the full control effect; nearly all actives have a fitted effect of over 60% in size
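Cytotoxicity via CellTiter-Glo luminescence after 72 h compound exposure at 37 degrees C. Cells: drug-selected KB-V1 line, DMEM phenol-red free plus 10% FBS. Compounds tested at multiple concentrations; normalized data fitted to concentration-effect curves.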
SW480 rereplic – inducers of DNA re-replication in SW480 colon cancer cells; SW480 DNA re-replication, Hoechst DNA content imaging, 48 h; Potency, µM (series often up to 46.1 µM), for inactives: top-dose re-replication activation, actives largely listed as activators; 1.8% of 340,000 active; AID 624297; also: % of control where 0% means no effect; nearly all actives have a fitted effect of over 55% in size
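DNA re-replication was detected as more nuclei of elevated Hoechst intensity after 48 hr exposure to compound (23 nL pinned per well of 250 cells).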
KB-3-1 tox – kills parental KB-3-1 adenocarcinoma cells. 1.4% of 400,000 active. AID 1347075. KB-3-1 viability, CellTiter-Glo ATP luminescence, 72 h. Potency, µM (doses to about 46.1 µM), hits mostly cytotoxic; also: % is scaled to controls: 0 for no effect and ±100 for the full control effect; nearly all actives have a fitted effect of over 60% in size
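KB-3-1 parental drug-naive adenocarcinoma cells in DMEM/10% FBS, incubated 72 h at 37 C with pin-transferred compounds across a concentration series. Viability by CellTiter-Glo luminescence; concentration-response curves fitted after normalization.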
HT1080NT lethal – kills 2HG-producing HT-1080-NT fibrosarcoma cells. HT-1080-NT fibrosarcoma viability, CellTiter-Glo ATP luminescence, 48 h. AID 686970. Potency, µM (top dose mostly 46.1 µM), inactives show top-dose activity, negative = less viability, most hits filed as cytotoxic. 1.6% of 360,000 active;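 also: NT is the 2HG producing partner of a matched IDH1 knockdown line; 0% = DMSO-treated cells and -100% = media-only wells without cells; nearly all actives have a fitted effect of over 55% in size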
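750 cells/well, RPMI + 5% FBS; 2 h settle, compound pin-transfer, 48 h at 37 degrees C. CellTiter-Glo 10 min RT, luminescence. Normalized to DMSO and media-only wells.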
Active calls of the source: *; i = inactive; ? = inconclusive; . = no result given. Calls follow the shape of the dose curve; as a rule, active = well fitted curve in the direction sought with a large enough effect; inconclusive = small, poorly fitted or top-dose-only effect, or another doubt; inactive = no such curve, though single readings can be large; an effect the other way counts as inactive or inconclusive. Potency is read from the fitted curve at half-maximal effect.

SMILES	MCF10A rereplic	HT1080 IDH1KD tx	KB-V1 MDR tox	SW480 rereplic	KB-3-1 tox	HT1080NT lethal
CCCOc1ccc(Br)cc1/C=N/NC(=O)c1cc(OC)c(OC)c(OC)c1	-1%	3%	i	-7%	i	-6%
CCCN1CCN(CC(=O)Nc2nnc(CC)s2)CC1	?	-4%	i	-58%	i	-6%
Cc1ccc(Cn2ccc(NC(=O)c3cc(-c4cccc(Cl)c4)on3)n2)cc1	?	6%	15µM*	0%	i	-22%
Clc1cccc(C[n+]2cc(-c3ccccc3)n3c2CCC3)c1	17%	?	i	-33%	9.2µM*	0%
O=C(CCSc1ccc(Cl)cc1)N1CCN(S(=O)(=O)c2ccccc2)CC1	?	-11%	21µM*	5%	i	-8%
Cc1cc(NC(=O)CSc2[nH]c(=O)cc(C(F)(F)F)c2C#N)no1	2%	8%	i	-16%	i	4%
CCOC(=O)Cc1nc(-c2ccccc2)n[nH]1	2%	?	i	1%	i	?
Cc1ccc(-c2noc(CCC(=O)Nc3ccccc3C)n2)cc1	36%	-27%	16µM*	-1%	i	?
Cc1ccc([N+](=O)[O-])cc1-c1ccc(/C=C(\C#N)c2[nH]nc(N)c2C#N)o1	?	16µM*	i	?	?	?
COc1ccc(NC(=O)Cn2c(=O)n(-c3ccc(C)cc3)c(=O)c3c2c2cc(C)ccc2n3C)cc1	.	.	i	.	i	.
CCn1c2ccccc2c2cc(C3N=C(N)Nc4nc5ccccc5n43)ccc21 (centres undefined)	21µM*	26%	i	16%	i	0%
Cc1cccc(-n2c3nc(=O)n(C)c(=O)c-3cc3c(Cl)cccc32)c1C	.	.	i	.	i	.
Cc1n[nH]c(=O)c2c(NC(=O)COC(=O)Cc3c(F)cccc3Cl)oc(C)c12	-1%	8%	i	-1%	i	2%
Cc1[nH]c(-c2ccc(F)cc2)cc1C(=O)N1CCN(c2cccc(Cl)c2)CC1	9.2µM*	?	?	?	i	?
CC(=O)c1cccc(-c2ccnc3c2CC(C(=O)NCc2ccco2)O3)c1 (centres undefined)	.	1.3µM*	0.92µM*	.	1.2µM*	?
CCOC(=O)c1c(NC(=O)c2ccco2)sc(C(=O)N2CCCC2)c1C	23%	2%	2.3µM*	4%	i	6%
O=C(C=Cc1ccccc1)c1c[nH]c2ccccc2c1=O	6.5µM*	?	7.3µM*	8.2µM*	5.2µM*	8.2µM*
CCCc1c(-c2cccc(F)c2)ncn1CCc1ccccc1OC	.	?	18µM*	.	?	?
COc1ccc(Cl)cc1NC(=O)c1ccc2nc(Cc3ccccc3)oc2c1	.	.	i	.	i	.
CC(=O)C1=CCC(c2cccc3ccccc23)N(S(=O)(=O)c2ccc(C)cc2)C1 (centres undefined)	.	?	10µM*	.	?	?
O=C(Nc1cc(Cl)cc2c1-c1ccc(Cl)cc1C2O)C(Cl)Cl (centres undefined)	?	-26%	18µM*	?	?	-12%
CCOCCCNC(=O)c1cccc(OC2CCN(S(C)(=O)=O)CC2)c1	-1%	4%	i	?	i	-3%
COc1ccc(CNc2ccc3c(c2)CCC3)cc1Br	7%	0%	i	-2%	i	-7%
COc1cc(CNCCO)cc(Cl)c1OCc1ccc(Cl)cc1Cl	?	16µM*	i	?	i	21µM*
COc1ccc(-c2cc(C3CC3)nc(N)c2C#N)cc1	13%	-4%	i	19%	i	-9%
